High-throughput results (PubChem)
In the library only some 12% were active in any assay of this set; here they are far more common.
KCC2 mod: KCC2 (human) Cl- transport modulation; Q9H2X9; KCC2 cells, thallium flux FluoZin-2 fluorescence; B-score of Tl+ flux slope (higher = more flux/activation; lower = inhibition) at 10 µM; 2.2% of 190,000 active; AID 1456;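 active = thallium flux slope and its plate-corrected score both differing from the plate sample mean at a set confidence after two filtering rounds, in either direction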;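 also: slope of fluorescence scaled to starting intensity during 10 to 20 s after thallium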
Insulin prom up: MIN6 insulin promoter up-regulation; AID 1625; z-score at 5 µM; MIN6 insulin promoter-GFP reporter, high-content imaging; hits give high values; 0.3% of 190,000 active;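 active = z-score above 3 at 5 µM with at least 500 cells counted in the well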
ROMK primary: human ROMK K+ channel modulation, primary screen; P48048; B-score at 10 µM; 2% of 130,000 active; Tet-inducible ROMK, thallium flux fluorescence; actives lie on both sides;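 active = signal ratio slope over the read window, or its plate-corrected B-score, at least 3 SD from the plate mean, either direction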;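 also: B-score of the F/F0 ratio slope over 7 to 12 s after thallium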
Target sequence (P48048 whole entry, looked up): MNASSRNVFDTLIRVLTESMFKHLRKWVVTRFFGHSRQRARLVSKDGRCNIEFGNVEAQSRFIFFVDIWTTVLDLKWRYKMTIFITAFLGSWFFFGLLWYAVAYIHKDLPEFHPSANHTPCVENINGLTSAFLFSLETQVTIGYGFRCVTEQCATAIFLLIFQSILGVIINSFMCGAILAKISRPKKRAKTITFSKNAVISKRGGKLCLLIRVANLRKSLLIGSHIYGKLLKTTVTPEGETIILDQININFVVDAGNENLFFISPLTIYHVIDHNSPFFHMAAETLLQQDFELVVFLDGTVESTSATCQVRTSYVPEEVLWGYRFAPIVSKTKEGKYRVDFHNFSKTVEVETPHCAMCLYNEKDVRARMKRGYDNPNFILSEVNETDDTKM
Lmaj promast: reduces viability of Leishmania major promastigotes | AID 1063 | resazurin fluorescence viability | inhibition, % at 10 µM | 9% of 200,000 active; in the data active = inhibition above about 50%;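 also: promastigotes grown with compound for 44 hours at 28 °C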
WT yeast gro inh: growth inhibition of WT yeast, mitochondrial fusion screen | AID 1362 | inhibition, % at 10 µM | mitochondrial fusion phenotypic screen, WT strain | 2.1% of 190,000 active; in the data active = inhibition above about 58%; tested in S. cerevisiae
INS promoter inh: TRM-6 insulin promoter activity inhibition. TRM-6 cells (human fetal islet line), insulin promoter-eGFP reporter, imaging; reporter expression induced with tamoxifen. inhibition, % at 2 µM. 0.9% of 130,000 active. AID 1273;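 active = inhibition above the mean plus 3 SD, with well images judged a real hit on visual review, cut at about 60% in these data, passing the limit was not always enough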
* hit, by the source's call; ? = inconclusive; nt = no result shown.

SMILES	KCC2 mod	Insulin prom up	ROMK primary	Lmaj promast	WT yeast gro inh	INS promoter inh
Cc1cccc(OCC(=O)N/N=C/c2cc([N+](=O)[O-])ccc2N2CCOCC2)c1	0.99	1.2	0.81	87*	16	0
O=S1(=O)CCN(Cc2ccc(Cl)cc2)CC1	0.2	0.57	nt	-1	-1	-9
CCC(O)CC(C(=O)NNc1ccccc1)C(=O)NNc1ccccc1 (stereo not drawn)	0.39	0.06	0.15	72*	22	nt
COc1cccc(OC)c1C(=O)Nc1ccc2c(c1)Cc1ccccc1-2	-0.11	0.47	-0.32	4	19	nt
O=C(CSc1nnc(NC(=O)c2ccco2)s1)NC1CCCC1	1.3	0.37	nt	-7	-16	-305
O=C(Nc1nnc(-c2ccccc2)o1)C1CCCCC1	nt	-0.55	nt	26	-12	nt
COc1cc2nc(NCC3CCCO3)n3nc(-c4cccnc4)nc3c2cc1OC (stereo not drawn)	-1.3	-0.6	nt	49	14	nt
CCc1cccc(OCCCCNCCCOC)c1	-0.66	0.26	0.84	99*	7	23
COc1ccccc1N(C)S(=O)(=O)c1ccc(C(=O)OCC(=O)N2CCCCCC2)cc1	-1	2	0.29	100*	-4	nt
Cc1cc(C)c2nc(NC(=O)[C@@H](NC(=O)c3cccc(S(=O)(=O)N4CCOCC4)c3)C(C)C)sc2c1	-0.18	-0.49	nt	97*	10	12
CC(C)CC(=O)NC(=S)Nc1cccc(NC(=O)c2ccccc2)c1	-0.24	-0.41	nt	100*	34	-12
O=C(Nc1ccc(S(=O)(=O)Nc2ncccn2)cc1)c1ccccc1NS(=O)(=O)c1ccc(F)cc1	-1.1	0.4	-0.6	-6	-15	nt
O=C(CN1CCN(Cc2ccccc2Cl)CC1)N=Nc1c(O)[nH]c2ccccc12	-0.61	-0.47	nt	7	-15	-4
CN(C)CCN1C(=O)C2C3C=CC(C3)C2C1=O (stereo not drawn)	0.18	0.56	-0.47	-1	-10	-6
Cc1ccc(CNC(=O)CCCn2c(=O)c3ccccc3n(CC(=O)NC3CCCC3)c2=O)cc1	-0.18	-0.37	nt	-7	5	34
CC(NC(=O)/C(C#N)=C/c1cn[nH]c1-c1ccccc1)c1ccccc1 (stereo not drawn)	-0.35	1.7	-0.83	16	3	nt
COc1ccc(C(=O)Nc2ccc(S(=O)(=O)NC(C)(C)C)cc2)cc1[N+](=O)[O-]	0.0045	nt	0.39	40	-25	-20
CN(Cc1ccccc1)c1ccc(N2C(=O)CCCC2=O)cc1[N+](=O)[O-]	-2.8	-0.55	-0.098	81*	1	-40
CCOC(=O)N1CCN(C(=O)C2CCN(S(=O)(=O)N3CCCC3)CC2)CC1	nt	nt	0.94	0	9	0
Cc1nc(N2CCC(C)CC2)c2c(C)c(C(=O)Nc3ccccc3C(F)(F)F)sc2n1	-0.96	-1.1	-0.32	51*	52	-117
O=C(CSc1nc2ccccc2c(=O)n1Cc1ccco1)NCCN1C(=O)CSC1=O	0.024	-0.13	nt	nt	nt	nt
O=C1COc2ccc(C(=O)/C=C/c3ccccc3)cc2N1	0.8	-0.1	0.04	84*	11	-69
COc1cc2nc(N(C)C)nc(N)c2cc1OC	nt	-0.01	nt	100*	-7	nt
CCOC(=O)c1c(C)[nH]c(C2=NNC(=Nc3cccc(Cl)c3)SC2)c1C	-0.095	-2	0.31	39	63*	19
Cc1ccc2c(c1)C(c1ccc([N+](=O)[O-])cc1)=NNC(c1ccc(Br)cc1)=N2	0.69	0.68	-0.033	53*	0	-61
SMILES	KCC2 mod	Insulin prom up	ROMK primary	Lmaj promast	WT yeast gro inh	INS promoter inh
CCC(C)NC(=O)CSc1ncccc1C(=O)O (stereo not drawn)	-0.056	-0.79	-0.31	-6	29	nt
CCCCNC(=S)N1CCN(c2ccccc2Cl)CC1	-1.9	0.42	-0.085	-5	66*	nt
COC1CCCN(Cc2cn(C)nc2-c2ccc(Oc3ccccc3)cc2)C1 (stereo not drawn)	nt	-0.86	-1.2	73*	2	nt
O=C(CN1CCCC1)Nc1ccc(-c2nc3cc(NC(=O)CN4CCCC4)ccc3o2)cc1	0.65	-0.29	-0.54	101*	24	24
CCOC(=O)c1c(C#N)c(SCC(=O)Nc2ccc(OC)cc2)nc2c1CN(CC)CC2	-0.34	-0.86	nt	-1	-6	-88
O=C1c2oc3ccccc3c(=O)c2C(c2ccccn2)N1Cc1ccccc1 (stereo not drawn)	-0.44	-0.08	nt	-2	17	-8
CCc1ccc2[nH]c(=O)c(CN(Cc3ccccc3OC)Cc3nnnn3Cc3ccco3)cc2c1	-1.7	-2.8	nt	99*	-11	13
O=S(=O)(c1ccc2ccccc2c1)N1CCN(Cc2ccccn2)CC1	-1.3	0.22	-0.25	-6	-10	-17
CC(C)COc1nc2ccccc2c(=O)n1OCC(=O)O	nt	0.04	nt	-6	-8	-33
COc1ccc(NS(=O)(=O)c2ccc(N3CCCC3)c(NC(=S)Nc3ccc(SC(F)F)cc3)c2)cc1	0.76	-1.1	0.48	87*	-17	-14
Cc1cccc(NS(=O)(=O)c2ccc(C3CCCCC3)cc2)c1	-0.78	?	1.2	17	74*	nt
CCNC(=O)c1nc[nH]c1C(=O)NCC	0.52	0.2	nt	4	1	11
O=S(=O)(Nc1cc(Cl)ccc1N1CCCCC1)c1cccs1	nt	-0.73	-1	19	60*	nt
O=C(NC(=S)NC1C2CC3CC(C2)CC1C3)C12CC3CC(CC(C3)C1)C2 (stereo not drawn)	0.17	-0.07	nt	51*	63*	11
COc1ccc(C)cc1NC(=O)CN1CCN(C/C=C/c2ccccc2)CC1	0.52	-1.4	-1.9	86*	51	-16
CCC(=O)N1CCc2cc(S(=O)(=O)NC(Cc3ccccc3)C(=O)NC3CCCCC3)ccc21 (stereo not drawn)	-0.42	0.16	-0.1	7	-5	-317
Cc1ccc(NC(=O)c2ccc(NCCCN3CCOCC3)c([N+](=O)[O-])c2)cc1Cl	0.025	0.37	-0.26	99*	28	-7
COc1ccc(-n2c(C)cc(C(=O)CN3CCC(C)CC3)c2C)cc1	2.1	-0.96	-1.1	92*	-9	7
CC(C)NC(=O)NC(=O)COC(=O)c1cccc(S(=O)(=O)N2CCCCC2)c1	0.08	4.6*	-0.029	-8	6	0
Brc1ccc(NCc2cccc3ccccc23)nc1	nt	nt	0.083	47	18	3
O=C(CN1CCCCCC1)Nc1ccc(S(=O)(=O)N2CCOCC2)cc1	-0.29	nt	1	55*	-3	nt
CCN1CCN(CC(O)COc2ccc(Cl)cc2)CC1 (stereo not drawn)	0.56	-0.09	-0.27	89*	14	-28
CC1CC(C)CN(C(=S)Nc2ccc(SC(F)F)cc2)C1 (stereo not drawn)	1.5	-2.5	nt	73*	16	nt
CCOC(=O)c1ccc(NCC(O)COc2ccccc2)cc1 (stereo not drawn)	-0.42	0.18	0.21	2	18	-52
CCS(=O)(=O)N1CCC(C(=O)NCCCN2CCCC2)CC1	nt	-0.44	-0.095	-1	4	25
SMILES	KCC2 mod	Insulin prom up	ROMK primary	Lmaj promast	WT yeast gro inh	INS promoter inh
O=C1CC(/C=C/c2ccccn2)=Nc2ccccc2N1	-0.46	-0.17	0.64	82*	-11	14
CCCCNC(=S)Nc1ccc2nc3n(c(=O)c2c1)CCCCC3	0.6	-0.48	nt	51*	3	12
Cn1c(=O)c2c(nc(N3CCNCC3)n2Cc2cccc3ccccc23)n(C)c1=O	0.8	-0.55	nt	2	4	nt
O=C(CC1SC(N2CCCCC2)=NC1=O)Nc1cccc(C(F)(F)F)c1 (stereo not drawn)	-0.63	2.5	nt	-1	-11	42
COc1ccc(/C=C/CN2CCCC(CCC(=O)NCc3ccc(F)c(F)c3)C2)cc1 (stereo not drawn)	-0.67	-0.3	-1.8	81*	-1	-142
C/C(=N\O)C1CC(CC(=O)O)C1(C)C (stereo not drawn)	0.71	-0.02	nt	nt	nt	nt
